# Experimental data taken from PubChem BioAssay AID588852 (The Scripps Research Institute Molecular Screening Center, 2011).
# About 4,600 (1.3%) of roughly 360,000 compounds were called active. The entries come from a sample that favours actives as a whole. A number with no mark means an inactive call.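 How the source made its calls: active means percent inhibition above its own plate's cutoff, namely the mean of that plate's compound wells plus 3 SD; inactive means the rest.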
# Biological target: Muscarinic acetylcholine receptor M1 (Homo sapiens) (UniProt P11229)
# Sequence (P11229 whole entry, looked up): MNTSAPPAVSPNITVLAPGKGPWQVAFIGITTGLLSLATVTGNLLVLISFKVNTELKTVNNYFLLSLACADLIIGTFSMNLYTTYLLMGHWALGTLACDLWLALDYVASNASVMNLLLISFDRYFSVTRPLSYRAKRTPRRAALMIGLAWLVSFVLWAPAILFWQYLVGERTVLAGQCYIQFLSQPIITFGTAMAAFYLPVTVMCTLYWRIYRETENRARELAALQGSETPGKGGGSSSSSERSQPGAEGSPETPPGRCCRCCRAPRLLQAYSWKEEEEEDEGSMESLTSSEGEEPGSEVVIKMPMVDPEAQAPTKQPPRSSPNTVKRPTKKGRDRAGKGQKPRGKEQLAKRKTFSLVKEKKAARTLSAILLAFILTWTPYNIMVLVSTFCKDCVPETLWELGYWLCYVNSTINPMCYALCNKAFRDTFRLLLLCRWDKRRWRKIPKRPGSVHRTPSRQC
# Experiment: human M1 muscarinic receptor antagonists, primary screen, CHO-K1 cells, Fluo-8 calcium fluorescence, 1536-well (AID 588852);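 further: peak over basal fluorescence ratio during 140 s after agonist addition; 0% = ACh EC80 plus DMSO and 100% = DMSO alone without agonist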
# Conditions: CHO-K1 hM1, Fluo-8 calcium fluorescence, ACh EC80 antagonist; at 3 µM; stronger effect = higher value
row,SMILES,inhibition
1,Cc1ccc(-c2nc(C#N)c(NCCCn3ccnc3)o2)cc1,-17.5%
2,CCC1=Nc2cc(C(=O)NCCCN3CCOCC3)ccc2Sc2ccc(Br)cc21,1.43%
3,COc1cc(NC(=O)COc2ccccc2Cl)ccc1NC(=O)C(C)C,6.01%
4,COc1ccccc1NC(=O)COC(=O)c1ccccc1SCC(=O)N1CCCC1,-4.49%
5,C/C(O)=C\c1nc(=O)c2c(C)cc(C)nc2n1-c1ccccc1,-3.66%
6,CCOC(=O)N1CCN(Cc2nc3cc(NC(C)=O)ccc3n2C)CC1,-2.65%
7,NC1=NC(=O)C2(COC(c3ccccc3Cl)OC2)S1 (centres undefined),-9.62%
8,NC(=O)c1ccc(NC(=O)COC(=O)C(Cc2ccccc2)NC(=O)c2ccccc2)cc1 (centres undefined),0.83%
9,CCCCN1C(=O)/C(=C/C=C2/C=Cc3ccccc3N2CC)SC1=S,-7.59%
10,CC(C)(C)NC(=O)COc1ccc(CNc2ccc3[nH]c(=O)[nH]c3c2)cc1,-1.62%
11,CCCC[C@@H]1CN=C(N)N1CCc1cccc(F)c1,18.6%
12,O=C(Nc1ccc(S(=O)(=O)N2CCCCC2)cc1)C1CC(=O)N(c2ccc(F)cc2)C1 (centres undefined),-6.03%
13,CC1CN(C(=O)c2ccc3c(c2)OCO3)OC(c2ccccc2)O1 (centres undefined),1.63%
14,CCN1CCC2(CC1)N=C(c1ccc(F)cc1)C(=S)N2C(=O)c1ccc(C)cc1,90.6% (active)
15,Cc1ccc(C)c(NC(=O)C(OC(=O)c2ccc(C)s2)c2ccccc2)c1 (centres undefined),-2.69%
16,C=CCOC(=O)C1=C[C@@H](c2ccc3c(c2)OCO3)C[C@@H](OCCCCO)O1,-1.17%
17,CCN(CC)CCNC(=O)c1ccc(NC(=O)c2cc(-c3ccncc3)nc3ccccc23)cc1,45.5% (active)
18,COCCn1c(=S)[nH]c2cc(C(=O)NCCc3ccc(OC)c(OC)c3)ccc2c1=O,-6.48%
19,OC(C#CCN1CCOCC1)(c1ccccc1)C1CCCCC1 (centres undefined),50.9% (active)
20,Cc1ccc(S(=O)(=O)c2nc(NCCCn3ccnc3)sc2Cl)cc1,29.2% (active)
21,CCN(Cc1ccccc1)C(=O)CN1C(=S)NC(C)(C)CC1C (centres undefined),-5.27%
22,CCOC(=O)c1ccc(NC(=O)CS(=O)(=O)c2cn(CC)c3ccccc23)cc1,-2.75%
23,Cc1ccc(NC(=O)[C@H](Cc2ccccc2)NC(=O)CC[C@H]2O[C@@H](n3ccc(=O)[nH]c3=O)[C@H](O)[C@@H]2O)cc1C,-1.88%

row,SMILES,inhibition
1,CCCN1CNC(=S)N(CCc2ccccc2)C1,-6.28%
2,CC(C)(C)OC(=O)N1CCN(C(=O)c2[nH]c(C(F)(F)F)nc2-c2ccccc2)CC1,-33.3%
3,COc1ccccc1N1CCN(CC(=O)Nc2ccnn2C2CCCC2)CC1,-12.8%
4,COc1ccc(-c2cc(NC(C)=O)c3ncc(-c4cc(OC)c(OC)c(OC)c4)n3c2)cn1,-10.3%
5,CC(C)Oc1cc(F)ccc1-c1cc(C(=O)Nc2cccc(Cl)c2)[nH]n1,24.4%
6,Cc1cc(OCCN2CCCC2)cc(C(C)C)c1,82.3% (active)
7,O=C(CSc1nnc(-c2ccco2)o1)NCC(=O)c1ccccc1,-3.08%
8,CN(C)c1ccc(/C=C2\NC(=S)N(Cc3ccccc3)C2=O)cc1,68.3% (active)
9,CCCCC[C@H]1CN(C2CCCCC2)C(=O)[C@@H]1CC(=O)NCc1ccc(OC)cc1,-1.3%
10,CCc1nc2c(OCc3ccccc3)cccn2c1N(C)C(=O)c1ccco1,-4.6%
11,CCOC(=O)N(Cc1ccccc1)C1CC1,-16%
12,Cc1ccccc1NC(=O)COc1cccc2c1CCNC2=O,-7.58%
13,COc1ccc(C(c2nnnn2C2CCCCC2)N2CCN(c3ccccc3F)CC2)cc1 (centres undefined),-2.28%
14,CCOC(=O)C1(CCOC)CCN(Cc2ccc(C(=O)OC)cc2)CC1,-9.07%
15,Cc1cc(/C=C2/SC(=O)N(CC(=O)N3CCCC3)C2=O)ccc1N1CCOCC1,-1.78%
16,Nc1ncnc2c1ncn2[C@@H]1O[C@H](C(=O)N2CCSC2)[C@@H](O)[C@H]1O,-21.6%
17,Cc1cn([C@H]2C[C@H](O)[C@@H](/C=C/C(=O)NCCCc3ccccc3)O2)c(=O)[nH]c1=O,-25.2%
18,COc1ccccc1C(=O)Nc1ccnn1C1CCN(C(=O)C(C)(C)C)CC1,47.4% (active)
19,CSc1ccc(CNC(=O)C2(C)CCCN2C)cc1 (centres undefined),-11.7%
20,CSc1nsc(SC)c1NC(=O)OC1CCCCC1,-9.68%
21,Cc1ccc(S(=O)(=O)N2CCC(C(=O)N[C@@H](C)C(=O)NCc3ccccc3)CC2)cc1,4.54%
22,CCCCc1nc2ccc(F)cc2cc1C,-6.44%
23,CCc1ccccc1NC(=O)NCCN1CCCCC1,-20.3%

row,SMILES,inhibition
1,S=C(Nc1ccccc1)Nc1ccc2ccccc2c1,-3.01%
2,O=C(NCC1CCCO1)c1cc2c([nH]c3ccccc32)c(-c2ccc(F)cc2)n1 (centres undefined),42.6% (active)
3,Cn1c(=O)n(C)c2cc(NS(=O)(=O)c3ccc(F)cc3)ccc21,4.92%
4,CCOC(=O)C1CCN(Cc2nnc(-c3cccc(Br)c3)o2)CC1,35.9% (active)
5,O=C(NCc1ccco1)/C(=C\c1cccc([N+](=O)[O-])c1)NC(=O)c1ccco1,-2.79%
6,COc1ccc(CN(C)C(=O)Cc2c[nH]c3ccccc23)c(OC)c1OC,-18.1%
7,CCCC(=O)N1CCC1(C)C(=O)NCc1ccc(SC)cc1 (centres undefined),-8.63%
8,COc1ccc(CCNC(=O)COC(=O)c2ccc[nH]c2=O)cc1,-7.65%
9,C[N+]1(CC(O)COc2ccccc2)CCN(C(=O)c2ccc([N+](=O)[O-])cc2)CC1 (centres undefined),-2.65%
10,O=C(Nc1cccc(Cl)c1)c1cc([N+](=O)[O-])ccc1N1CCN(CCO)CC1,-7.1%
11,O=C(NCCN1CCOCC1)c1ccccc1N1C(=O)[C@@H]2Cc3c([nH]c4ccccc34)C(c3cccc(Cl)c3)N2C1=O (some centres undefined),9.91%
12,COc1ccc(Cc2nc3ccc(C(=O)N4CCC(N(C)C)C4)cc3o2)cc1 (centres undefined),3.18%
13,CCCC[C@@H]1CN=C(N)N1CCc1cc(C(F)(F)F)cc(C(F)(F)F)c1,51.9% (active)
14,CCN(CC)CCN(C(=O)c1cc(Cl)sc1Cl)c1nc2cc3c(cc2s1)OCO3,83.7% (active)
15,CC(=O)N1CCCc2cc(S(=O)(=O)N3CCCC(C(=O)N4CCN(c5cccc(Cl)c5)CC4)C3)ccc21 (centres undefined),57.1% (active)
16,COCCNc1nc(NCc2ccc(NC(C)=O)cc2)c2sccc2n1,-8.59%
17,CCOc1ccc(CCNC(=O)COC(=O)C2CCN(S(=O)(=O)c3ccccc3)CC2)cc1OCC,-4.87%
18,COCCCNC(=O)CN1C(=O)CSc2ccc(S(=O)(=O)N3CCOCC3)cc21,-6.65%
19,CC(C)(C)NC(=O)CSC(=Nc1ccccc1F)NC#N,-1.14%
20,CCOC(=O)C1CCN(Cc2ccc(-c3ccccc3)cc2)CC1,25.5%
21,O=C(NNS(=O)(=O)c1ccc(Cl)cc1)C1CCN(Cc2ccccc2)CC1,57.4% (active)
22,CC(C(=O)Nc1ccc(S(=O)(=O)N2CCCC2)cc1)N(C)Cc1ccc(F)cc1 (centres undefined),53.5% (active)
23,CCCCc1nc(NCc2ccccc2)c(C#N)c2c1CCCC2,-5.37%

row,SMILES,inhibition
1,Cc1nnc(SC(C)C(=O)c2c[nH]c3ccccc23)n1C1CC1 (centres undefined),2.35%
2,CCCc1nc2c3ccccc3ccn2c1Cc1ccccc1C(F)(F)F,0.78%
3,Cc1ccccc1OCC(=O)NNC(=O)c1cc(S(=O)(=O)N(C)C)ccc1N1CCCC1,-9.89%
4,Fc1ccc(-n2c(Cc3ccccc3)nnc2SCc2nc(-c3ccc(Cl)cc3)no2)cc1,-1.38%
5,COC(=O)C1=C(C)N(C)C(=O)NC1c1ccc([N+](=O)[O-])o1 (centres undefined),0.09%
6,S=C(NCCCc1cnc[nH]1)NCCCN(Cc1ccc(Cl)c(Cl)c1)c1ccc(Br)cn1,0.91%
7,NC(=O)C1=C[C@@H](c2csc3ccccc23)C[C@@H](OCc2ccc(CO)cc2)O1,-1.54%
8,CC(C)(C)N1C(=O)c2c(C(=O)OCc3ccccc3)[nH]c(-c3ccccc3)c2C1=O,-12.3%
9,CNC[C@H]1OCc2cnnn2CCCC(=O)N([C@H](C)CO)C[C@@H]1C,-31.6%
10,CCCOc1ccc(F)cc1-c1cc(C(=O)Nc2ccc(F)c(Cl)c2)[nH]n1,58.9% (active)
11,CN(CC(=O)Nc1ccc(F)cc1)CC(=O)Nc1ccc(Cl)c(S(=O)(=O)N2CCOCC2)c1,-20.8%
12,COc1ccc(OC)c(C2C3=C(N=c4s/c(=C\c5cccc(O)c5)c(=O)n42)c2ccccc2CC3)c1 (centres undefined),-14.9%
13,O=C(NCC(=O)N(Cc1cccs1)C(C(=O)NC1CCCCC1)c1ccco1)c1cccs1 (centres undefined),35.6% (active)
14,CN(C)CCCO/N=C(\c1ccccc1)c1ccncc1,34.6% (active)
15,CSCCC(NC(=O)c1ccco1)C(=O)NCCc1ccc(F)cc1 (centres undefined),4.11%
16,COc1cc(C2OC(c3cc(OC)c(OC)c(OC)c3)C(C)C2C)cc(OC)c1OC (centres undefined),0.63%
17,O=C(Nn1cnnc1)c1cc(Cl)ccc1Cl,-9.41%
18,N=c1c2c3c(sc2ncn1CCCN1CCOCC1)CCCCC3,1.24%
19,CC1=C(C(=O)N(C(C)C)C(C)C)CC(CC(=O)NCC2CCCCC2)C(=O)N1Cc1ccccc1 (centres undefined),-28.2%
20,O=c1c2c(nc3n1CCCCC3)sc1c(O)cccc12,-13.7%
